Results reported in the supplement of paper PMC6522484.
± gives the standard deviation of the averaged measurements.

Assays:
DLD1 [1] = assay: cell viability (CellTiter-Glo) relative to plate median (fraction of plate median); higher = more viable cells; settings: 5 µM; treatment time 24 h; reporter: 7TFP
How it was run: (§1)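 Luminescence, normalised well by well to the plate median, is tabulated as a mean of independent replicates. There were two replicates, run on colorectal cancer lines stably transduced with lentiviral TCF/Wnt firefly luciferase reporters and dosed with library compounds at a final 5 µM for 24 h. Readouts were firefly luciferase or CellTiterGlo on parallel plates.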

HCT116 = assay: as above; settings: 5 µM; treatment time 24 h; reporter: TCF4/Wnt
How it was run: as §1

SW480 [2] = assay: as above; settings: 5 µM; treatment time 24 h; reporter: 7TFP
How it was run: as §1

DLD1 [3] = assay: TCF/Wnt firefly luciferase reporter signal relative to plate median (fraction of plate median); higher = higher Wnt reporter signal; settings: 5 µM; treatment time 24 h; reporter: 7TFP
How it was run: as §1

SW480 [4] = assay: as above; settings: 5 µM; treatment time 24 h; reporter: 7TFP
How it was run: as §1

Row | SMILES | cell viability (DLD1 [1]) | cell viability (HCT116) | cell viability (SW480 [2]) | TCF/Wnt firefly luciferase reporter signal (DLD1 [3]) | TCF/Wnt firefly luciferase reporter signal (SW480 [4])
1 | Nc1c2ccccc2nc2ccccc12 | 0.942 ± 0.071 | 0.919 ± 0.11 | 1.03 ± 0.021 | 1.52 ± 0.54 | 1.01 ± 0.13
2 | CC#C[C@]1(O)CC[C@H]2[C@@H]3CCC4=CC(=O)CCC4=C3[C@@H](c3ccc(N(C)C)cc3)C[C@@]21C | 0.972 ± 0.023 | 1.04 ± 0.12 | 0.931 ± 0.042 | 0.891 ± 0.05 | 1.01 ± 0.063
3 | CCOc1ccc2nc(S(N)(=O)=O)sc2c1 | 0.972 ± 0.054 | 0.896 ± 0.15 | 0.961 ± 0.014 | 0.704 ± 0.088 | 0.891 ± 0.091
4 | CC1(C)C=Cc2c(cc3occ(-c4ccc5c(c4)OCO5)c(=O)c3c2O)O1 | 0.951 ± 0.083 | 0.926 ± 0.17 | 0.952 ± 0.042 | 0.909 ± 0.012 | 1 ± 0.042
5 | CC(C)=CCc1c2c(c3occ(-c4ccc(O)cc4)c(=O)c3c1O)C=CC(C)(C)O2 | 0.955 ± 0.093 | 0.98 ± 0.028 | 0.99 ± 0.015 | 1.1 ± 0.099 | 0.914 ± 0.099
6 | CC(=O)O[C@H]1C[C@@H](OC(C)=O)C(C)(C)C2C[C@@H](O)[C@]3(C)C(CC[C@@]4(C)[C@H](c5ccoc5)OC(=O)[C@H]5O[C@]543)[C@]21C (stereo not given in full) | 1.04 ± 0.042 | 1.06 ± 0.014 | 1.01 ± 0.073 | 0.977 ± 0.033 | 1.02 ± 0.061
7 | O=C(O)COCCN1CCN(C(c2ccccc2)c2ccc(Cl)cc2)CC1 (stereo not given) | 0.94 ± 0.054 | 0.896 ± 0.05 | 0.955 ± 0.024 | 1.04 ± 0.035 | 0.915 ± 0.033
8 | Oc1cccc2nc3c(O)cccc3nc12 [1,6-Phenazinediol] | 1.12 ± 0.014 | 0.992 ± 0.069 | 1.01 | 1.12 ± 0.042 | 1.12 ± 0.12
9 | O=c1cc(-c2ccc(O)cc2)oc2cc(O)ccc12 | 1.06 ± 0.13 | 0.987 ± 0.1 | 0.987 ± 0.033 | 0.92 ± 0.11 | 1.04 ± 0.028
10 | COc1cc(OC)c(-c2c(OC)cc(OC)cc2OC)c(OC)c1 | 1.015 ± 0.0071 | 0.953 ± 0.14 | 1.02 ± 0.014 | 0.926 ± 0.018 | 1.01
11 | C1CCN2C[C@@H]3C[C@H](CN4CCCC[C@@H]34)[C@H]2C1 | 0.938 ± 0.076 | 0.9855 ± 0.0064 | 0.93 ± 0.035 | 0.883 ± 0.072 | 0.979 ± 0.03
12 | N=C1C=CC(=C(c2ccc(N)cc2)c2ccc(N)cc2)C=C1 | 0.908 ± 0.046 | 0.873 ± 0.0028 | 0.829 ± 0.053 | 0.923 ± 0.057 | 0.819 ± 0.14
13 | O=C1C=C2CC3(O)COc4cc(O)ccc4C3=C2C=C1O (stereo not given) | 1.02 ± 0.11 | 1.06 ± 0.12 | 0.98 ± 0.016 | 1.015 ± 0.0071 | 1.02
14 | C=C(NC(=O)C(=C)NC(=O)c1csc(C2=N[C@@H]3c4csc(n4)[C@H]4NC(=O)c5csc(n5)[C@H]([C@](C)(O)[C@@H](C)O)NC(=O)[C@H]5CSC(=N5)/C(=C/C)NC(=O)[C@H]([C@@H](C)O)NC(=O)c5csc(n5)[C@]3(CC2)NC(=O)[C@H](C)NC(=O)C(=C)NC(=O)[C@H](C)NC(=O)[C@H]([C@@H](C)CC)N[C@@H]2C=Cc3c([C@H](C)O)cc(nc3[C@H]2O)C(=O)O[C@@H]4C)n1)C(N)=O | 0.927 ± 0.044 | 1.05 | 0.999 ± 0.044 | 0.966 ± 0.18 | 1.05 ± 0.071
15 | COc1ccc(CN(CCN(C)C)c2ncccn2)cc1 | 0.994 ± 0.0057 | 0.969 ± 0.086 | 1 ± 0.055 | 0.9635 ± 0.00071 | 0.931 ± 0.021
